PfM18AAP inh-1 – PfM18AAP enzyme inhibition; recombinant PfM18AAP, H-Glu-NHMec fluorogenic cleavage; inhibition, % at 7.35 µM; 1.2% of 290,000 active;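 active = inhibition above the campaign mean inhibition over all tested compounds plus 3 SD, cut at about 28% in these data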;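 also: 0% = plate median of test compound wells and 100% = 2 mM ZnCl2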
DNA FID counter – fluorescent intercalator displacement, NS3 helicase counter-screen; DNA fluorescent intercalator displacement, fluorescence; inhibition, % at 7.9 µM; 0.17% of 290,000 active; in the data active = inhibition above about 37%;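 also: 0% = vehicle and 100% = reference compound; higher means more ethidium bromide displaced from hairpin DNA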
Kir21 inh – inhibitors of mouse Kir2.1 inward-rectifier potassium channel; HEK293-Kir2.1, FluxOR thallium flux fluorescence; stronger effect = lower value; B-score at 10 µM; 0.85% of 310,000 active; AID 1672;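 active = fluorescence ratio B-score at or below minus 3 SD of library scores, with starting-brightness B-score within 2 SD, cut at about -4.2 in these data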;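 also: channel flux triggered by added potassium and thallium sulfate stimulus; B-score of peak minus minimum fluorescence over baseline after thallium stimulus; more negative B-score means stronger Kir2.1 block with less thallium influx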
Rce1 inhib – blocks yeast Ras-converting enzyme | Q03530 | yeast membranes, quenched prenylated peptide cleavage fluorescence | calls only | 0.27% of 290,000 active;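 active = fall in fluorescence gain of 50% or more versus controls, with final raw signal at or below 3038400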;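 also: plate controls were neutral control wells for no effect and wells lacking membranes for full effect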
PfM18AAP inh-2 – confirmation of Plasmodium falciparum M18 aspartyl aminopeptidase inhibitors; shares compounds with PfM18AAP inh-1; recombinant PfM18AAP, H-Glu-NHMec fluorogenic cleavage; inhibition, % at 7.35 µM; 28% of 2,400 active; AID 2170;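 active = mean inhibition over replicate wells above the hit cutoff set for the earlier primary screen, cut at about 29% in these data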;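 also: 0% = median of test compound wells and 100% = 2 mM ZnCl2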
CTSL1 confirm – Cathepsin L (human) inhibition, confirmation; purified cathepsin L1, Z-Leu-Arg-MCA fluorescence; inhibition, % at 5.96 µM; 2,400 tested, under 10 active; shares compounds with PfM18AAP inh-1; AID 2178;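 active = average inhibition across replicates above the hit cutoff set in the earlier primary screen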;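 also: 0% = median of test compound wells and 100% = Z-Phe-Ala-diazomethylketone 1 µM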
Target sequence (P07711 whole entry, looked up): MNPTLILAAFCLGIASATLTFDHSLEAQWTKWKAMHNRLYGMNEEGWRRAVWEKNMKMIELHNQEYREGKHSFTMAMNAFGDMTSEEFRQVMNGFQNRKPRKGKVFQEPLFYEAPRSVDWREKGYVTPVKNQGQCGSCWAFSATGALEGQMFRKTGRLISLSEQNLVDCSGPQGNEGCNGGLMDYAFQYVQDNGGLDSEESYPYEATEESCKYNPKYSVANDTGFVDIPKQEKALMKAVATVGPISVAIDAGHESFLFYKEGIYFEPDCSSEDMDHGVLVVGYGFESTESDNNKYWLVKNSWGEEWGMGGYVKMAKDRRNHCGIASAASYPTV
Starred values were filed as active, the others as inactive; i = inactive; · = no result given. This is a sample that favours compounds with a hit; in the whole collection about 2.3% have one here.

SMILES	PfM18AAP inh-1	DNA FID counter	Kir21 inh	Rce1 inhib	PfM18AAP inh-2	CTSL1 confirm
O=C(NNc1nc2ccccc2s1)Nc1ccc(F)cc1	60*	2	1.1	i	34*	-4
O=S(=O)(NCCN1CCCC1)c1ccc(Br)cc1	4	-3	0.23	i	·	·
COc1cc(C2Nc3ccccc3C(=O)N2c2ccccc2OC)ccc1O (configuration not stated)	-6	-4	-0.09	i	·	·
Cc1ccc2sc(C)[n+](CCO)c2c1	37*	-22	-0.42	i	-5	2
Clc1ccc(Nc2ncn[nH]2)cc1	34*	-6	-0.76	i	18	4
O=C(O)CCCCCN1C(=O)C(O)=C(C(=O)/C=C/c2ccccc2)C1c1ccc2c(c1)OCO2 (configuration not stated)	55*	-44	-1.6	i	-1	2
Cc1cccc2c1c(N=NC(N)=S)c(O)n2C1OC(CO)C(O)C(O)C1O (configuration not stated)	7	-4	-0.47	i	·	·
CCCN(C1CCS(=O)(=O)C1)S(=O)(=O)c1ccc(F)cc1 (configuration not stated)	·	·	-1.7	i	·	·
Cc1[nH]n(-c2ccccc2)c(=O)c1C=Nc1cccc2cccnc12	7	2	-0.02	i	·	·
COc1cc(/C=C/C(=O)c2c(O)cc(C)oc2=O)cc(OC)c1O	42*	-21	-0.26	i	-16	-2
CCOC(=O)COc1ccccc1C(=O)c1cnn(-c2ccccc2)c1	1	-31	-1.3	i	·	·
COCCn1c(Cc2cccn2C)nnc1SCC(=O)NCc1ccc2c(c1)OCO2	35*	-44	0.36	i	-40	2
CCN(CC)c1ccc2nc3ccccc3[n+](CC)c2c1	1	31	-0.33	·	·	·
N=C(N)c1ccc(Cl)cc1	2	-2	0.35	i	·	·
CCOC(=O)c1c(NS(=O)(=O)c2cccc(OC)c2)sc2c1CCC2	33*	-13	-0.04	i	-84	0
COC(=O)CS(=O)(=O)c1nnc([C@H](Cc2ccccc2)NC(=O)OC(C)(C)C)o1	-40	-36	-2.9	i	·	·
Cc1ccc(NC(=O)NNS(=O)(=O)c2ccc(Br)cc2)cc1	-4	0	0.76	i	·	·
O=C(CN1CCN(c2ccc(O)cc2)CC1)Nc1cc(S(=O)(=O)N2CCCC2)ccc1Cl	36*	-24	0.03	i	-14	-3
O=[N+]([O-])/C(C=Nc1ccccc1O)=C\Nc1ccccc1O	34*	1	-0.04	i	18	2
CCCCN=Cc1c(C)[nH]n(-c2ccccc2)c1=S	51*	-2	-1.6	i	-18	1
Cc1cnc(CN2CCc3c([nH]c4ccccc34)C2C2CCCCC2)[nH]1 (configuration not stated)	9	8	-4	i	·	·
O=C(CSc1nnc2c(n1)[nH]c1ccccc12)Nc1nncs1	11	0	0.02	i	·	·
Oc1cc2c(cc1CN1CCc3ccccc3C1)OCO2	37*	-4	-0.17	i	12	-6
O=C(N/N=C/c1cccc(Oc2ccccc2)c1)c1cc[n+]([O-])cc1	6	-9	2.4	i	·	·
CCOC(=O)C1(Cc2cccc(OC)c2)CCCN(C(=O)c2cc(C)oc2C)C1 (configuration not stated)	4	-52	-0.99	i	·	·
SMILES	PfM18AAP inh-1	DNA FID counter	Kir21 inh	Rce1 inhib	PfM18AAP inh-2	CTSL1 confirm
CSCc1ccc(C(=O)NCC(c2cccs2)N2CCOCC2)cc1 (configuration not stated)	·	·	-0.92	i	·	·
Cc1ccc(C2NC(=O)c3c(sc(C)c3C)N2)c(O)c1 (configuration not stated)	35*	1	0.29	i	-24	-1
Cc1cc(/C=N/NC(=O)c2ccncc2)c(C)n1-c1ccccc1	2	-8	-0.52	·	·	·
COc1cccc(C(=O)NNC(=O)Cc2csc(N)n2)c1	36*	7	-1.6	i	-39	-4
CCN1/C(=C2\C(=O)N(C)C(=S)N2C)C=Cc2ccccc21	13	9	1.6	i	·	·
Oc1ccc(-c2cn3c(n2)SCC3)cc1O	73*	-13	-1.3	i	65*	-1
COc1ccc(CC2(C)OC(c3ccc(C)cc3)=NN2C(C)=O)cc1 (configuration not stated)	-7	-24	-0.59	i	·	·
